# PubChem BioAssay (EPA / NIEHS)
# Calls of active or inactive are those of the source. Rule for the calls: active = hit-call score of the fitted dose curve at least 0.9, where 1 is the maximum; inactive = score below 0.9.
# Experiment: CCTE_Harrill_HTTr_Viability_MCF7: CCTE's 6-hour Cell Viability Assessment for the High-Throughput Transcriptomics (HTTr) Platform, in MCF-7 cells cultured in DMEM + 10% fetal bovine serum, Harrill Lab (AID 2284010)
# Outline: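 Eight-point concentration series, six-hour exposure. Propidium iodide exclusion imaged to assess membrane integrity as a cytotoxicity readout; bidirectional fitting was done with DMSO as negative control and activity baseline.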
row,SMILES,outcome
1,CC(=O)CCCCn1c(=O)c2c(ncn2C)n(C)c1=O,inactive
2,Nc1c(CC(=O)O)cccc1C(=O)c1ccc(Br)cc1,inactive
3,COc1ccc(CCN(C)CCCC(C#N)(c2ccc(OC)c(OC)c2)C(C)C)cc1OC (stereo unspecified),inactive

# Experiment: CCTE_Harrill_HTTr_Apoptosis_MCF7: CCTE's 6-hour Apoptosis Assessment for the High-Throughput Transcriptomics (HTTr) Platform, in MCF-7 cells cultured in DMEM + 10% fetal bovine serum, Harrill Lab (AID 2284011)
# Outline: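 MCF-7 (DMEM + 10% FBS), 384-well; 8-pt dilution series, 6 h chemical exposure; caspase-3/7 activation via CellEvent Caspase 3/7 Green, HCI; bidirectional fit vs DMSO.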
row,SMILES,outcome
1,CC(=O)CCCCn1c(=O)c2c(ncn2C)n(C)c1=O,inactive
2,Nc1c(CC(=O)O)cccc1C(=O)c1ccc(Br)cc1,inactive
3,COc1ccc(CCN(C)CCCC(C#N)(c2ccc(OC)c(OC)c2)C(C)C)cc1OC (stereo unspecified),inactive
